Experimental data from PubChem BioAssay (NCI).
Compounds without any hit were thinned out: in the full panel of roughly 83,000, 20% have a hit.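 Method: cells in 96-well plates; compound added at one concentration; 48 h incubation; percent growth measured; values under 10 scored active.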 Activity calls are given as the source filed them.

System: NCI-H522 lung
Experiment: NCI-60 one-dose screen, 48 h (100 = growth as untreated, 0 = no growth, -100 = all killed)
Conditions: 10 µM unless noted
Description: Growth inhibition of the NCI-H522 human Non-Small Cell Lung tumor cell line is measured as a screen for anti-cancer activity. Cells are grown in 96 well plates and exposed to the test compound for 48 hours. Compounds are tested at a single concentration, which is 10^-5 M for most compounds. The reported endpoint is percent growth (GI% or GIPRCNT), where numbers from 0 - 100% represent growth inhibition, and numbers from -100% - 0 represent cell death. For example, a value of 40 represents 60% growth inhibition. A value of 0 means no net growth occurred over the course of the experiment. A value of -40 indicates 40% of cells at the beginning of the experiment died by the end of the experiment. A value of -100 means all cells are dead at the end of the experiment.
NCI-60 Human Tumor Cell Lines Screen was performed using the standard one-dose NCI protocol, which is described in more detail at https://dtp.cancer.gov/discovery_development/nci-60/default.htm.
Compounds with GIPRCNT values below 10 were considered active. Activity score was based on GIPRCNT using the following formula: […]
Score is 0 for GIPRCNT values of 100 or above, 50 for GIPRCNT values of 0, and 100 for GIPRCNT values of -100.

Structure (SMILES)	growth
O=C1c2cccc3cccc(c23)C(=O)N1C/C=C/c1ccc2c3c(cccc13)C(=O)N(CCO)C2=O	89.2% (inactive)
COc1ccc(-c2nn(-c3ccccc3)cc2/C=C/C(=O)NNC(=O)Nc2ccc(C)cc2)cc1	89.4% (inactive)
C=CCOC(=O)C1=C(C)N(CC)C(=O)NC1c1c(Cl)n(C)c2ccccc12 (stereo not given)	85.3% (inactive)
COc1cc(NC(=O)c2cncnc2Nc2ccc3c(ccn3Cc3ccccn3)c2)cc(OC)c1	38.9% (inactive)
CCc1n(Cc2ccc3ccccc3n2)cc[n+]1Cc1ccc2ccccc2n1	-3.51% (active)
O=C(N/N=C\c1cccc([N+](=O)[O-])c1)N/N=C/c1cccc([N+](=O)[O-])c1	98.9% (inactive)
CC[N+]1(CC)CC[N+]2(CCCC(C)CC2)CC1 (stereo not given)	93.3% (inactive)
CC1(C)CC(=O)c2c(nn(-c3ccc(Br)cc3)c2-c2cn(-c3ccccc3)nc2-c2cccnc2)C1	85.6% (inactive)
CN1CCN(c2ccc3nc4c(nc3c2C(F)(F)F)C(=O)c2ncccc2C4=O)CC1	-67.5% (active)
O=C1Nc2ccccc2/C1=C/c1cccn1C(=O)c1ccc(Cl)s1	37.8% (inactive)
Oc1ccc(/C=C/c2ccc(O)cc2)cc1	-0.122% (active)
COc1cnc2c(c1)C(=O)c1c-2n(CCCCl)c(=O)c2ccncc12	26.7% (inactive)
Cc1ncc(C(=O)Nc2ccc(CN3CCN(C)CC3)c(C(F)(F)F)c2)cc1C#Cc1cnc(N)c2ncccc12	26.2% (inactive)
COc1ccc(CNc2c3ccccc3nc3ccccc23)c(OC)c1	40.6% (inactive)
COc1cc(C(=O)n2nc(N3CCOCC3)c3cc(-n4cccc4)ccc32)cc(OC)c1OC	74.4% (inactive)
C=C1C(=O)O[C@H]2[C@H]1CC/C(COC(=O)NCc1ccc(Cn3c(=O)sn(-c4ccc(C#N)cc4)c3=O)cc1)=C\CC[C@@]1(C)O[C@@H]21	-28% (active)
Clc1c(Cl)[n+](Cc2ccc3ccccc3c2)cn1Cc1ccc2ccccc2c1	-52.5% (active)
Cc1nn(-c2ccccc2)c(N)c1N=C1NC(=O)/C(=C/c2ccc(Br)cc2)S1	85.4% (inactive)
CN(C)S(=O)(=O)Oc1ccc(-c2sc3cc(OS(=O)(=O)N(C)C)ccc3c2C(=O)c2ccc(OCCN3CCCCC3)cc2)cc1	39.6% (inactive)
COc1ccc(CCN2C(=O)/C(=C/c3ccc(C4Oc5ccccc5C5CC(c6ccccc6)=NN54)cc3)SC2=S)cc1 (stereo not given)	96% (inactive)

Structure (SMILES)	growth
COc1ccccc1N(C(C)=O)C1=C(Cl)C(=O)c2ccccc2C1=O	-78% (active)
NC1=Nc2cc(OCCCCN3Cc4ccccc4C3)c(OCC3CC3)cc2C12CCCC2	67.3% (inactive)
C#CC#CC#CC#CC#CC#CC#CC#CC[C@@H]1OC[C@@H](COC(=O)O[C@@H](C(=O)O[C@H]2C[C@@]3(O)[C@@H](OC(=O)c4ccccc4)[C@@H]4[C@]5(OC(C)=O)CO[C@@H]5C[C@H](O)[C@@]4(C)C(=O)[C@H](OC(C)=O)C(=C2C)C3(C)C)[C@@H](NC(=O)c2ccccc2)c2ccccc2)O1	92.4% (inactive)
CCOC(=O)C(Cc1ccc(OC)cc1)C(=O)OCC	25% (inactive)
Cc1ccc(/C=C/C(=O)c2cccc(OCCCOc3cccc(C(=O)/C=C/c4ccc(C)cc4)c3)c2)cc1	76.2% (inactive)
O=C(Nc1ncc(Cc2ccccc2)s1)c1ccc2c(c1)OCCCO2	-4.73% (active)
COC(=O)c1c2c(c(C)[n+]([O-])c1C)C(=O)C(NCc1ccc(OC)cc1)=CC2=O	-5.69% (active)
O=C(CCl)NNc1nccc(Nc2ccc(S(=O)(=O)Nc3ccncc3)cc2)n1	-42.9% (active)
C=C1C(=O)O[C@H]2[C@H]1CC/C(COC(=O)/C=C\C(=O)NCc1ccc(Cn3c(=O)sn(CCCCC)c3=O)cc1)=C\CC[C@@]1(C)O[C@@H]21	-7.84% (active)
O=C(Cc1ccccc1)Nc1cccc(N=Cc2ccccc2O)c1	91.1% (inactive)
CCOC(=O)C(=Cc1ccc(-c2ccccc2)cc1)C(=O)OCC	26% (inactive)
Cc1nc2cc(O)c(O)cc2cc1Oc1ccc(NC(=O)Nc2ccc(Cl)c(Cl)c2)cc1	1.87% (active)
CC1(C)OB(O)c2cc(-c3nc4ccc5[nH]ncc5c4c4c3CCCC4)ccc21	77.9% (inactive)
COC(=O)c1ccc(NC(=O)Nc2ccc(C(=O)OC)cc2)cc1	51.2% (inactive)
CCc1ccc(CCC(=O)Nc2ncc(Cc3ccccc3)s2)o1	-2.33% (active)
COc1ccc(-c2nc3c(N)c(CO)cnc3s2)cc1	92.1% (inactive)
C[C@H](C(=O)N(CCc1ccc(Cl)c(Cl)c1)Cc1cncs1)[C@@H]1CC[C@H](C[C@H](C)n2cc(CN3CCC(c4ccc(Cl)cc4)CC3)nn2)O1	86.7% (inactive)
COc1ccc(-c2nc(/C=C3\C(=O)N(C)c4ccccc43)c3ccccn23)cc1	58.7% (inactive)
COc1ccc(/C=C(/C(=O)n2cnnn2)c2cc(OC)c(OC)c(OC)c2)cc1	20.6% (inactive)
COC(=O)c1nc(-c2ccccc2)oc1S(=O)(=O)NCC(c1ccc(Cl)cc1)N1CCOCC1 (stereo not given)	23.8% (inactive)
